Data published in PubChem BioAssay (Tox21).
Results filed as inconclusive are left out. Where a call stands in place of a potency, no number is given. A structure can be active in one record and inactive in another. Active and inactive are the calls of the source. Calls come from the whole dose curve; as a rule, active = well fitted cell-killing curve with a large enough effect in the repeat runs; inconclusive = weak or mixed curves, or effect the other way; inactive = flat fitted curve, though single readings scatter.
Potency is the fitted concentration of half-maximal effect.

Experiment: qHTS RealTime-Glo MT Cell Viability Assay in HepG2 cells - 40 hour (AID 1224870); note: nearly all actives have a fitted effect of over 50% in size
Conditions: RealTime-Glo luminescence; series mostly up to 76.8 µM
In short: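 HepG2 cells mixed with RealTime-Glo MT reagents (NanoLuc plus cell-permeant prosubstrate) were seeded at 600 cells/well, incubated 5 h at 37 C/5% CO2, then pinned with compounds in DMSO; nonlytic luminescence tracked viability during 40 h treatment.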
With `Nc1c(Cl)cc(Cl)cc1Cl` the Potency was “inactive”.
With `CC(NN)c1ccccc1` (configuration not stated) the activity change, negative = cytotoxic was -0.13% [at 15.8 µM] (inactive).
For `CCC(N)(CO)CO`, the Potency was “inactive”.
In the case of `CC1=NC(C)OC1C` (configuration not stated), the Potency is reported as “inactive”.
With `CC(C)(C)C(=O)OCOC(=O)C1N2C(=O)CC2S(=O)(=O)C1(C)C` (configuration not stated) the Potency was “inactive”.
With `OCCCCCCCCCCCCBr` the Potency was “inactive”.
In the case of `COC(=O)C1=C(C)NC(C)=C(C(=O)OCC(C)C)C1c1ccccc1[N+](=O)[O-]` (configuration not stated), the Potency is reported as 49 µM (active) and inactive.
For `N#CC1(c2ccc(F)cc2)CCC(=O)CC1`, the Potency was “inactive”.
With `CCCCCCCCCCC=O` the Potency was “inactive”.
In the case of `CN(C)c1ccc(SC#N)cc1`, the Potency is reported as “inactive”.
In the case of `CCCCCCCCOc1ccccc1C(=O)Nc1ccc(C(=O)OCC[N+](C)(CC)CC)cc1`, the Potency is reported as “inactive”.
For `CC(C)(C)C1CCC(CC2=C(O)c3ccccc3C(=O)C2=O)CC1` (configuration not stated), the Potency was “inactive”.
With `O=C1c2ccccc2Cc2ccccc21` the Potency was “inactive”.
In the case of `NC(=O)NS(=O)(=O)c1ccc(N)cc1`, the Potency is reported as “inactive”.
For `CCC1OCC(COc2ccc(Oc3ccccc3)cc2)O1` (configuration not stated), the Potency was “inactive”.
In the case of `c1ccc(CSCc2ccccc2)cc1`, the Potency is reported as “inactive”.
In the case of `Cc1cc(O)c(Cl)c(C)c1Cl`, the Potency is reported as “inactive”.
For `Cc1c(C)c2c(c(C)c1O)CCC(C)(COc1ccc(CC3SC(=O)NC3=O)cc1)O2` (configuration not stated), the Potency was “inactive”.
For `C[C@H]1[C@H]2CC[C@H]3[C@@H]4CC=C5C[C@@H](N(C)C)CC[C@]5(C)[C@H]4CC[C@]23CN1C`, the Potency was “inactive”.
In the case of `CCCCCOC(=O)CCCC`, the Potency is reported as “inactive”.
In the case of `CSc1cnc(C)cn1`, the Potency is reported as “inactive”.
For `O=c1[nH]cnc2nc[nH]c12`, the Potency was “inactive”.
For `C/C=C(\C)C(=O)OCc1ccccc1`, the Potency was “inactive”.
In the case of `C1CCCC1`, the Potency is reported as “inactive”.
With `C/C=C1/C(=O)C[C@H]2[C@@H]3CCC4=CC(=O)CC[C@]4(C)[C@H]3CC[C@]12C` the Potency was “inactive”.
For `O=C(O)c1ccc(Cl)c(Cl)c1`, the Potency was “inactive”.
For `Cc1ccc(O)c(C(C)(C)C)c1`, the Potency was “inactive”.
